Assay outcomes: PubChem BioAssay, National Center for Advancing Translational Sciences (NCATS)
Pol eta inh-1 – blocks human DNA polymerase eta activity | Q9Y253 | recombinant Pol eta, fluorescent DNA replication assay | Potency, µM (titrated, usually from 114 µM), for the others: top-dose activity change, negative = inhibition, hits mostly inhibitors | 1.2% of 390,000 active; further: potency means the concentration at half of the fitted maximal effect; on the % scale 0 is the no-effect control and ±100 the full control effect
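Fluorescent replication assay: 50 nM final substrate added after a 15 min room-temperature compound preincubation with 10 nM enzyme. Signal taken at 0 min and again at 10 min.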
PI5P4K alpha inh – blocks human PI5P4K alpha kinase activity. P48426. PI5P4Kalpha enzyme, ADP-Glo luminescence, 60 min; active compounds read low. max response, %. 1.2% of 330,000 active. AID 652105; active means max response of -50% or lower; inconclusive means between -30% and -50%; inactive means -30% or higher; further: value at the top dose of about 77 µM; on the % scale 0 is the no-effect control and ±100 the full control effect
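PI5P4Kalpha ADP-Glo assay; 5 microM ATP final; 60 min RT reaction; HEPES pH 7.4/EGTA/CHAPS, 5% DMSO; controls lacking substrate or enzyme; luminescent end-point.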
Pol beta inh – inhibitors of human DNA polymerase beta; P06746; Potency, µM (series often up to 114 µM), for the others: at the highest dose activity change, negative = inhibition, actives largely listed as inhibitors; Pol beta primer extension/strand displacement, fluorescence kinetic; AID 485314; 1.3% of 340,000 active; further: potency means the concentration at half of the fitted maximal effect; on the % scale 0 is the no-effect control and ±100 the full control effect
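Homogeneous kinetic assay of primer extension and strand displacement by 10 nM Pol beta, preincubated 15 min at room temperature with compound before 50 nM substrate (final) was added. Read at 0 and 10 min; four-parameter Hill fit.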
WRN inhibitor – inhibitors of human WRN helicase; WRN helicase unwinding, fluorescent forked duplex, kinetic; Q14191; Potency, µM (titrated, usually from 114 µM), for inactives: top-dose activity change, negative = inhibition, most hits filed as inhibitors; AID 651768; 0.46% of 360,000 active; further: potency means the concentration at half of the fitted maximal effect; on the % scale 0 is the no-effect control and ±100 the full control effect; nearly all actives have a fitted effect of over 55% in size
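Kinetic fluorescence helicase assay: unwinding of a quenched forked DNA duplex (100 nM final) with 2 mM ATP final raises red fluorescence (525/598 nm). Compounds sat 15 min at room temperature with 20 nM WRN beforehand.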
Pol kappa inh-1 – blocks human DNA polymerase kappa activity; purified Pol kappa, fluorescent DNA synthesis assay, 10 min; Potency, µM (top dose mostly 107 µM), without a hit: top-dose activity, negative = inhibition, most hits filed as inhibitors; 0.53% of 400,000 active; AID 588579; further: potency means the concentration at half of the fitted maximal effect; on the % scale 0 is the no-effect control and ±100 the full control effect
Target sequence (Q9UBT6 whole entry, looked up): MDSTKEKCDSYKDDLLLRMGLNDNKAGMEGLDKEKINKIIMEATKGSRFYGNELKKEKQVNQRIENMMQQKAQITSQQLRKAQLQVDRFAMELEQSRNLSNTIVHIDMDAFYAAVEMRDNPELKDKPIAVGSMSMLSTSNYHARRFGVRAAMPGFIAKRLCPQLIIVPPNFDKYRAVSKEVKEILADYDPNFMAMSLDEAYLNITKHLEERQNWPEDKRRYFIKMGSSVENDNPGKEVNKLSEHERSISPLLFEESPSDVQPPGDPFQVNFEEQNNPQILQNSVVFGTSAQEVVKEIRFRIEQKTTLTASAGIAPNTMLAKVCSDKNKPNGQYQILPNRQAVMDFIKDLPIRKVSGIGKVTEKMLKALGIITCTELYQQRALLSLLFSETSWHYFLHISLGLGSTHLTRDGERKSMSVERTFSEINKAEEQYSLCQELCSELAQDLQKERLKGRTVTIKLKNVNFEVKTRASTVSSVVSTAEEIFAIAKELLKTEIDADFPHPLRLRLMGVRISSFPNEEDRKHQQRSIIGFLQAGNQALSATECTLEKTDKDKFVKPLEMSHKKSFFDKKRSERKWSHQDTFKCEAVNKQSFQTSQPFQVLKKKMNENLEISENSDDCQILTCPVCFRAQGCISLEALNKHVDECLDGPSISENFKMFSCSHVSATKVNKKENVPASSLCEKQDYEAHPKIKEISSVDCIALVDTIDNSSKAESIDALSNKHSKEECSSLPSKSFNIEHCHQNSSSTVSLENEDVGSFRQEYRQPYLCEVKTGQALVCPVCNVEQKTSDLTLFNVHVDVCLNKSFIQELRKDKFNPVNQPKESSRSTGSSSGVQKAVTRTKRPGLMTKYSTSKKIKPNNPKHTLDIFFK
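Enzyme at 10 nM met test compounds for 15 min at room temperature. Substrate addition (50 nM final) began the reaction, which was monitored by fluorescence at 0 and 10 min.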
Pol iota inh – blocks human DNA polymerase iota activity | Q9UNA4 | Pol iota fluorescent replication assay, 10 min | Potency, µM (doses to about 115 µM), inactives show at the highest dose activity, negative = inhibition, most hits filed as inhibitors | 1% of 390,000 active; further: potency means the concentration at half of the fitted maximal effect
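Fluorescent replication assay read twice, at 0 min and 10 min after adding 50 nM (final) substrate. Enzyme (10 nM) and compounds were first incubated 15 min at room temperature; enzyme-free buffer wells were negative controls.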
Pol kappa inh-2 – confirmation of human DNA polymerase kappa inhibitors | shares compounds with Pol eta inh-1 | purified Pol-kappa, fluorescent strand-displacement substrate | Potency, µM, hits mostly inhibitors | 76% of 920 active; further: potency means the concentration at half of the fitted maximal effect
Pol eta inh-2 – confirmation of human DNA polymerase eta inhibitors | Potency, µM, usual class: inhibitors | AID 720502 | shares compounds with Pol eta inh-1 | Pol eta primer extension, TAMRA/BHQ fluorescence, 10 min | 64% of 2,600 active; further: potency means the concentration at half of the fitted maximal effect
The depositor's hits bear a star; u = inconclusive; x = no result given; ! = not confirmed by another sample; [ ] = remark or other dose. Only some compounds are listed: those with a hit (about 2.8% of all), similar ones and a draw of the others. Unless noted, the call rests on the fitted dose curve; in most records, active means well fitted curve in the direction sought with a large enough effect; inconclusive means small, poorly fitted or top-dose-only effect, or another doubt; inactive means no such curve, though single readings can be large; an effect the other way counts as inactive or inconclusive.

SMILES | Pol eta inh-1 | PI5P4K alpha inh | Pol beta inh | WRN inhibitor | Pol kappa inh-1 | Pol iota inh | Pol eta inh-2 | others
NNc1cc([N+](=O)[O-])cc2c1C(=O)N(Cc1ccccc1)S2=O (stereo unspecified) | 44.7µM* | -65.8* | u | -10.3%[57.1 µM] | 79.4µM* | 35.5µM* | u | Pol kappa inh-2=u
COCCn1c(C)cc(O)c(C(c2ccccc2Cl)N2CCN(c3ccccc3)CC2)c1=O (stereo unspecified) | -12.4% | x | 0.3% | x | -7.9%[60.1 µM] | -4.9% | x
O=C(Nc1cccnc1)c1ccc(NS(=O)(=O)c2cc([N+](=O)[O-])ccc2Cl)cc1 | 22.4µM* | u | u | -10.1%[11.6 µM] | -52.0% | u | 75.7*
CCOC(=O)C1=C(O)/C(=C\c2ccc(CNC(=O)C(=O)Nc3ccccc3)o2)N=C1C | 10µM* | -64.7* | 8.91µM* | u | u | 17.8µM* | 47.8* | Pol kappa inh-2=53.2*
Cc1cc(NC(=O)c2cc([N+](=O)[O-])cc([N+](=O)[O-])c2C)no1 | 31.6µM* | -28.9 | u | -17.4% | u | 56.2µM* | u
NS(=O)(=O)c1ccc(-c2ccc(/C=N/Nc3ccc(C(=O)O)cc3)o2)cc1 | 28.2µM* | u | -15.8% | -10.8% | u | 50.1µM* | u
COc1ccc(/C=N/NC(=O)c2ccc(O)cc2O)cc1CSc1ccccn1 | 14.1µM* | -71.0* | 20µM* | u | 79.4µM* | u | u
O=C(CSc1nc2ccsc2c(=O)n1Cc1ccc(C(=O)O)cc1)NCc1ccco1 | 44.7µM* | 7.2 | -5.6% | -22.3% | -21.0% | u | u
Cc1sc2ncn(CC(=O)N3CCN(c4ccc(Cl)cc4)CC3)c(=O)c2c1S(=O)(=O)N1CCN(c2ncccn2)CC1 | -14.3% | x | 4.1% | x | 4.3% | 27.8% | x
Cc1[nH]nc2c1C(c1ccc(F)cc1)C(C#N)=C(N)O2 (stereo unspecified) | -5.6% | -22.6 | -28.7% | -3.0% | -3.2% | 7.9% | x
COc1ccc(CNC(=O)CN(c2ccccc2)S(=O)(=O)c2ccccc2[N+](=O)[O-])cc1 | -15.2% | 5.6 | 2.3% | -10.9% | 0.4% | 28.5% | x
COc1ccccc1CN(Cc1ccco1)c1cnc(S(C)(=O)=O)nc1C(=O)Nc1cc(C)ccc1C | -18.9% | x | 2.9% | x | -15.5% | 65.5% | x
O=C(Nc1ccccc1Cl)C1CCCN(S(=O)(=O)c2ccc(-n3cnnn3)cc2)C1 (stereo unspecified) | -18.0% | -2.7 | -6.5% | 4.8% | 1.0% | 17.2% | x
c1ccc(-c2ccc(-c3nc(-c4ccccn4)no3)cc2)cc1 | -19.3% | x | 1.1% | -3.3% | 0.2% | 6.1% | x
NC(=O)NC(CC(=O)NNC(=O)c1ccccn1)c1ccccc1Cl (stereo unspecified) | 2.2% | 0.1 | x | 3.7% | 2.3% | 25.0% | x
O=C(O)/C=C/c1ccc(S(=O)(=O)Nc2ccc3[nH]c(=O)[nH]c3c2)cc1 | 25.1µM* | u | -1.4% | u | -21.0% | u | u
O=C1C=C(c2ccc(C(=O)O)cc2)C[C@@H](c2ccc3c(c2)OCO3)C1 | u | u | x | -1.0%[11.6 µM] | -29.4% | u | u
NCC(=O)Nc1ccc(Cl)cc1C(=O)c1ccc[nH]1 | -5.0% | 9.6 | 9.2% | -2.4%[11.6 µM] | 3.4% | 14.8% | x
Cc1ccc(C(=O)c2coc3cc([N+](=O)[O-])c(O)c([N+](=O)[O-])c23)cc1 | 20µM* | -81.7* | 20µM* | u | u | u | x | Pol kappa inh-2=u
CCOc1cc(/C=C2\SC(=O)N(CC(=O)Nc3ccccc3F)C2=O)cc([N+](=O)[O-])c1O | u | -54.8* | -6.3% | -7.4%[57.1 µM] | -19.6% | 11.2µM* | x | Pol kappa inh-2=u
O=C(Nc1nnc(C2CC2)s1)C1CC(=O)N(c2ccc3c(c2)OCCO3)C1 (stereo unspecified) | 20µM* | u | u | -26.0%[57.1 µM] | u | 44.7µM* | u
N#Cc1c(/N=C/c2ccc(-c3ccccc3C(=O)O)o2)sc2c1CCCC2 | 28.2µM* | -14.2 | 28.2µM* | -27.5% | -30.9% | u | 67.5*
COc1cc(/C=N/Nc2ccc(Cl)c(C(=O)O)c2)ccc1OC(=O)c1ccccc1F | -18.6% | 0.5 | u | -6.4% | -13.2% | u | x
CC(=O)Nc1ccc(S(=O)(=O)N(C)CC(=O)OCC(=O)N2CCCC2=O)cc1 | -16.8% | 1.4 | x | -21.5% | 0.0% | 138.8% | x
O=S(=O)(c1cccc(C(F)(F)F)c1)N1CCC(Oc2ccc(-n3cnnn3)cc2)CC1 | -16.0% | x | -1.1% | x | -11.6% | 9.1% | x
SMILES | Pol eta inh-1 | PI5P4K alpha inh | Pol beta inh | WRN inhibitor | Pol kappa inh-1 | Pol iota inh | Pol eta inh-2 | others
CCc1ccc(NS(=O)(=O)c2ccc3[nH]cc(C(=O)NC4CCCC4)c(=O)c3c2)cc1 | u | x | 50.1µM* | x | u | 89.1µM* | x | Pol kappa inh-2=u
CCOc1ccc(NC(=O)[C@H](Cc2ccccc2)NC(=O)C2CCNCC2)cc1 | -5.4% | 3.7 | 79.9% | 5.1% | -1.5% | -8.0% | x
CC(C)CCn1c(=O)c2cccnc2n(CC(=O)Nc2ccccc2)c1=O | -3.6% | x | -1.5% | x | -0.2% | 14.7% | x
CCN(CCCNC(=O)CN(C)S(=O)(=O)c1ccc2c(c1)CCC(=O)N2)c1cccc(C)c1 | -15.3% | x | 24.4% | 4.1% | -16.7% | -3.1% | x
CCc1ccc(NS(=O)(=O)c2ccc3[nH]cc(C(=O)N(C)Cc4ccco4)c(=O)c3c2)cc1 | 89.1µM* | x | 44.7µM*! | -19.4%[57.1 µM] | -23.6% | u | u
COc1cc(C=C2CN(C)C(=O)C2=O)ccc1O | -18.7% | -9.1 | x | -26.4% | x | x | x
Cc1cc2c(SCC(=O)Nc3cccc(O)c3)ncnc2s1 | 22.4µM* | -74.4* | x | u | 89.1µM* | u | 75.7* | Pol kappa inh-2=21.2*
Cc1ccc(-n2c3nc(=O)[nH]c(=O)c-3cc3cc([N+](=O)[O-])ccc32)cc1C | 20µM* | -15.9 | -7.5% | u | -7.5% | 50.3% | u
COc1cccc(-n2c(C)cc(/C=C3/C(=N)N4C(=NC3=O)SN=C4S(C)(=O)=O)c2C)c1 | 17.8µM* | -63.3* | 4.5% | -18.0%[57.1 µM] | -25.7% | u | u
O=C(Nc1sc2c(c1C(=O)O)CCC2)c1ccccc1 | 12.6µM* | u | 20µM* | u | u | u | 75.7*
Cc1ccc(C(=O)Oc2cc(C)n(C)c(=O)c2)cc1 | -3.5% | 1.3 | 18.1% | 20.9% | -0.7% | 9.0% | x
CC1CCN(S(=O)(=O)c2ccc3c(c2)CCN3)CC1 | 2.5% | x | 11.6% | x | -9.2%[60.1 µM] | 6.9% | x
